Screens from PubChem.
Shown are actives, neighbours in structure and some others; about 5.1% of the full set was active somewhere.
HEK293 cAMP cs = counter-screen for TSHR agonists: cAMP increase in parental HEK293; parental HEK293 CNG cAMP sensor, membrane potential fluorescence; Potency, µM (doses to about 57.1 µM), without a hit: at the highest dose activation, actives largely listed as activators; hit rate 2.5% among 73,000; note: % of control where 0% means no effect; nearly all actives have a fitted effect of over 55% in size
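Counterscreen for endogenous-receptor signalling: CNG-channel HEK 293 cells report cAMP rise by membrane depolarization. After 60 min dye equilibration with 100 uM RO 20-1724, compounds incubated 30 min before bottom-read fluorescence at 590 nm.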
Pol III holo inh = blocks replication by bacterial DNA polymerase III holoenzyme. reconstituted DNA polymerase III holoenzyme replication, biochemical. Potency, µM (series often up to 57.1 µM), without a hit: top-dose activity change, negative = inhibition. hit rate 0.25% among 71,000; note: % is set by controls: 0 for no effect and ±100 for the full control effect
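Reconstituted *E. coli* holoenzyme (0.35 nM Pol III, 1 nM beta, 154 nM SSB, 2 nM primase) was preincubated with compound for 15 min at RT. Synthesis on 1.4 nM ssM13Gori ran 35 min, then was stopped with PicoGreen/EDTA and read as dsDNA fluorescence.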
TSHR agonist = activates the human thyroid stimulating hormone receptor. HEK293-CNG-TSHR cells (CNG channel as cAMP sensor), membrane potential dye, cAMP. Potency, µM (series often up to 57.1 µM), inactives show at the highest dose activation, most hits filed as activators. hit rate 0.48% among 73,000; active = well fitted activation curve with a large enough effect in the main read-out, with a control signal flat, not every such curve was filed as active; inconclusive = small, poorly fitted or top-dose-only effect, or a change in a side signal; inactive = no such curve, though single readings can be large or run the other way; % of control where 0% means no effect;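 note: the control signal comes from parental cells without the receptor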
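HEK 293 cells stably expressing TSHR and a cAMP-gated CNG channel; parental CNG-only cells as counterscreen. Cells preloaded 60 min with membrane potential dye plus 100 uM RO 20-1724, then compound 30 min; fluorescence read at 590 nm.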
Hsp90 Hop PPI = changes Hsp90-Hop TPR2A binding signal, up or down; hit rate 0.44% among 71,000; AlphaScreen TPR2A-His6 binding biotin-Hsp90 C-terminal peptide; AID 595; Potency, µM (highest dose often 57 µM), without a hit: at the highest dose activity change, negative = inhibition; active = well fitted curve in either direction with a large enough effect; inconclusive = small, poorly fitted or top-dose-only effect, or another doubt; note: % is set by controls: 0 for no effect and ±100 for the full control effect
Tau fil binding = binders of human tau filaments. recombinant tau filaments, thioflavin S fluorescence, 15 h; filaments grown with octadecylsulfate alongside compound. Potency, µM (series often up to 57.1 µM), without a hit: top-dose activity change, negative = inhibition. hit rate 2% among 71,000. AID 596;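 note: % is set by controls: 0 for no effect and ±100 for the full control effect; actives lower thioflavin S fluorescence by blocking filaments or displacing dye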
Target sequence (P10636 whole entry, looked up): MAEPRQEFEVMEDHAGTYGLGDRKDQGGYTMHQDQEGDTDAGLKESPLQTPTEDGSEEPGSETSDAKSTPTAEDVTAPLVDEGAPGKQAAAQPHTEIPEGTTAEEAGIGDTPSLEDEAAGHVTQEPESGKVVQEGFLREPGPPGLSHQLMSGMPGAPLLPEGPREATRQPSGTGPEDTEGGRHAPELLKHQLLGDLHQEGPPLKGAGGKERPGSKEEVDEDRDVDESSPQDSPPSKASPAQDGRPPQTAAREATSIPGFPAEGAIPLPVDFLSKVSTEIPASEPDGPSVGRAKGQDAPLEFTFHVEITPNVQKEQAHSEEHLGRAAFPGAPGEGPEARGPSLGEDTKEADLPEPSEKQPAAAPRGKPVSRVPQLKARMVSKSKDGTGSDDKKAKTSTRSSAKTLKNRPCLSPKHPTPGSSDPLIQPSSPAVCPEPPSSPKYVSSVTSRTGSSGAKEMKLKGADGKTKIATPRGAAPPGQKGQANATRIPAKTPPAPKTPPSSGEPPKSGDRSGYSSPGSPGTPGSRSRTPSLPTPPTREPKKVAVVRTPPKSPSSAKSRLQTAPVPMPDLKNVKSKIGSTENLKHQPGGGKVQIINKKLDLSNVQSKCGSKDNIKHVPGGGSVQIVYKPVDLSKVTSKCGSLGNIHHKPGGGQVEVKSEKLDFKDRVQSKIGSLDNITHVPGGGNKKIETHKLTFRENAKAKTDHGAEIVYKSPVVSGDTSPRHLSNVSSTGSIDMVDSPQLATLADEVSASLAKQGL
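Read-out: ThS fluorescence, 450 nm excitation/510 nm emission; lower signal marks blocked filament formation or displaced dye. Tau at 1 uM with 30 uM ODS, 10 uM ThS, 5 mM DTT, 100 mM NaCl, 10 mM HEPES pH 7.4; 15 h, 37 C.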
* = called active by the depositor; i = inactive; u = inconclusive; x = no result given; ! = not confirmed by another sample; [ ] = another dose, or the depositor's remark. Unless noted, calls come from the whole dose curve; as a rule, active = well fitted curve in the direction sought with a large enough effect; inconclusive = small, poorly fitted or top-dose-only effect, or another doubt; inactive = no such curve, though single readings can be large; an effect the other way counts as inactive or inconclusive. Potency is the fitted concentration of half-maximal effect.

SMILES	HEK293 cAMP cs	Pol III holo inh	TSHR agonist	Hsp90 Hop PPI	Tau fil binding
O=C(Nc1nc2ccccc2n1CCOc1ccccc1)c1ccco1	25µM*	-2%	u	-1%	62%
CCNc1sc(C(=O)c2cccs2)c(N)c1-c1nc2ccccc2s1	-23%	2%	-19%	u	13µM*
O=c1nc(-c2ccccc2)cc(-c2ccccc2)[nH]1	11%[11.4 µM]	-4%[11.4 µM]	6%[11.4 µM]	-6%[11 µM]	-18%[11.4 µM]
COc1cc(-c2ccc(N=Nc3ccc4c(S(=O)(=O)O)cc(S(=O)(=O)O)c(N)c4c3O)c(OC)c2)ccc1N=Nc1ccc2c(S(=O)(=O)O)cc(S(=O)(=O)O)c(N)c2c1O	-16%	2.5µM*	-21%	4µM*!	13µM*
NC(=O)N[C@H](CC(=O)O)C(=O)O	2%[11.4 µM]	-1%[11.4 µM]	0%[11.4 µM]	-1%[11 µM]	-6%[11.4 µM]
COc1ccccc1OCC(=O)Nc1cccc(-c2nc3ccccc3o2)c1	25µM*	-6%	u	-3%	344%
CCc1cccc2nc3c(c([Si](CC)(CC)CC)c12)Cn1c-3cccc1=O	25µM*	1%	u	25µM*	20µM*
COc1cc(CNc2ccc3[nH]c(=O)[nH]c3c2)cc(Cl)c1OCC(=O)NC(C)(C)C	-10%	-8%	-4%	-15%	10µM*
Fc1ccc(-c2nnc3ccc(N4CCc5ccccc5C4)nn23)cc1	-3%	-8%	29%	-6%	170%
COCCc1ccc(OC[C@H](O)CNC(C)C)cc1	5%[25.6 µM]	-6%[25.6 µM]	1%[25.6 µM]	-3%[26 µM]	-8%[25.6 µM]
COc1ccc(C(=O)N2CCC3(CC2)CCN(c2ccccc2)CC3)cc1	8%	-4%	14%	-7%	-16%
COc1ccc(-n2c(=O)cnc3cnc(N(C)C)nc32)cc1	15%	-10%	12%	-1%	-2%
c1ccc(C(Cc2nc(-c3ccncc3)no2)c2ccccc2)cc1	16µM*	-5%	u	28%	-14%
CCc1c2c(nc3ccccc13)OC(C)C2 (stereo not drawn)	9%	-2%	25%	-7%	0%
COc1ccc(C(C)=O)cc1CSc1nc2ccccc2o1	25µM*	0%	u	12%	-9%
CC(C)C(=O)NC(c1ccco1)c1ccc2cccnc2c1O (stereo not drawn)	u	-7%	u	10µM*	49%
Cc1nc2nc(-c3ccccc3)cn2nc1C	u	-2%	u	2%	304%
CCCCOc1ccc(-c2nnn(C(C)(C)C(=O)OC)n2)cc1	u	-8%	u	25µM*	-5%
O=C(O)Cc1[nH]cnc1C(=O)O	4%[11.4 µM]	-11%[11.4 µM]	-2%[11.4 µM]	-15%[11 µM]	1%[11.4 µM]
CCN(c1ccccc1)c1cc(NC)[n+](C)c(C)n1	32µM*	-4%	u	-2%	-6%
N#Cc1nc(-c2ccco2)oc1N1CCCC1	11%	2%	7%	-7%	2%
COCCn1c(=O)c(CCc2ccccc2)nc2cnc(OC)nc21	25%	0%	x	1%	1%
O=C1CC(N(O)c2ccccc2)C(=O)N1c1cc(Cl)cc(Cl)c1 (stereo not drawn)	0%	-6%	6%	-5%	u
Oc1ccc(-c2nc3ncccn3c2Nc2ccc3c(c2)OCO3)cc1	-14%[2.29 µM]	0%	-25%	-30%	-26%
CCN(c1cccc(C)c1)S(=O)(=O)c1ccc(O)c(C(=O)O)c1	-2%	x	3%	x	x
SMILES	HEK293 cAMP cs	Pol III holo inh	TSHR agonist	Hsp90 Hop PPI	Tau fil binding
CC(C)[C@@H](OCc1ccccc1)[C@H](C)/C=N\OC[C@@H](O)COCc1ccco1	8%[11.4 µM]	x	-1%[11.4 µM]	x	x
COc1ccc(-n2c(C)cc(C(=O)CSc3nn4c(=O)c(C(C)(C)C)nnc4s3)c2C)cc1	-1%	-8%	3%	-5%	20µM*
c1ccc(OCCSc2nnc3sc4ccccc4n23)cc1	u	-3%	u	5%	14%
CCC[C@@H]1C[C@@]1(CCC)[C@@H](NC(=O)Oc1ccccc1)c1ccc(C(=O)OC)cc1	-2%	-4%	12%	4%	u
Cc1noc(C)c1CSc1nc2ccccc2c(=O)n1-c1ccc(F)cc1F	16µM*	3%	u	8%	1%
CC(=O)NC1C(=O)N=C(SCC(=O)NC(C)c2ccccc2)NC1=O (stereo not drawn)	16µM*	-1%	u	4%	-3%
Cc1ccc(OCCCC(=O)Nc2ccc(N3CCOCC3)cc2)c(C)c1	17%	-3%	12%	-10%	u
CCN(CC)CCCC(C)n1c(-c2ccccc2)nc2c(NCCO)nc(C)nc21 (stereo not drawn)	22%	-5%	3%	-1%	-12%
N#CCCn1c(=O)c(-c2ccccc2)nc2cnc(Nc3ccccc3)nc21	10µM*	-9%	u	0%	i
COc1cc(O)c2c(O)c3c(c4c2c1[C@@]1(C4)C(C)=CCCC1(C)C)[C@H](O)[C@@]1(O)CC(=O)C(C(N)=O)=C(O)[C@]1(O)C3=O	13%[11.4 µM]	0%[11.4 µM]	6%[11.4 µM]	-9%[11 µM]	88%[11.4 µM]
O=C(C1CCN(S(=O)(=O)c2ccc3ccccc3c2)CC1)N1CCN(c2ncccn2)CC1	25µM*	-4%	u	-7%	11%
Cc1ccc(N(C)C)cc1	9%	2%	u	-16%	-10%
CSc1ncnc2nc[nH]c12	1%	-2%	-1%	-2%	-4%
CN(C)CCC(=O)[C@@]1(O)CC[C@H]2[C@H]3CC=C4C[C@@H](O)CC[C@]4(C)[C@H]3CC[C@]21C	5%[11.4 µM]	-9%[11.4 µM]	3%[11.4 µM]	-1%[11 µM]	-1%[11.4 µM]
Cc1cc(NC(=O)c2cc(-c3cccs3)nc3ccccc23)no1	16µM*	-3%	u	-2%[2.3 µM]	5%
c1cncc(-c2nc(NCc3ccco3)c3ccccc3n2)c1	25µM*	-13%	u	-15%	-6%
CN(C)c1nc(-c2cccc(NS(C)(=O)=O)c2)nc2ccccc12	u	-5%	u	-1%	1%
CCCCNC(=O)c1sc2nc(C)cc(COC)c2c1-n1cccc1	16µM*	-1%	u	6%	55%
Clc1nc2ccccc2nc1Cl	17%	0%	-3%	-1%	0%
Cn1cccc1C(=O)N1CCC[C@@]2(CCN(C(=O)Nc3cccc(F)c3)C2)C1	17%	-8%	7%	-3%	4%
Cc1cc2c(nc1C)CCCCN2C[C@H](C)O/N=C1/[C@H]2O[C@@H]2[C@@H](O)[C@H]2[C@H]1CCn1c(=O)n(-c3ccccc3)c(=O)n12	3%[11.4 µM]	x	6%[11.4 µM]	x	x
Cc1c(N=C/C=C/c2ccccc2)c(=O)n(-c2ccccc2)n1C	6%	1%	x	-4%	1%
Cc1nc(N=Nc2cc(S(=O)(=O)O)c3cc([N+](=O)[O-])cc(S(=O)(=O)O)c3c2)c(COP(=O)(O)O)c(C=O)c1O	1%	32µM*	2%	-23%	u
COc1ccc(OC)c(S(=O)(=O)NCc2ccccc2)c1	3%	1%	6%	-2%	10%
S=C(c1ccc(-c2cccc(Cl)c2)o1)N1CCOCC1	20%	-2%	27%	-30%	16µM*
CC(C)COC(=O)C(C#N)c1nc2ccccc2nc1N1CCN(Cc2ccccc2)CC1 (stereo not drawn)	14%	-1%	5%	-9%	2µM*
O=C(CON1C(=O)c2ccccc2C1=O)c1ccccc1	-4%[11.4 µM]	-11%[11.4 µM]	1%[11.4 µM]	-7%[11 µM]	-2%[11.4 µM]
